Experimental data reported in PubChem BioAssay (EPA / NIEHS).
Inconclusive results are not listed. Active and inactive are the calls of the source. The calls were made as follows: active = hit-call score of the fitted dose curve at least 0.9, where 1 is the maximum; inconclusive = response in the unintended direction; inactive = score below 0.9.

Tests used:
[1] = molecular target: Estrogen receptor (Homo sapiens) (UniProt P03372); experiment: OT_ER_ERaERa_1440: Odyssey Thera (OT) 24-hour HEK293T Protein-Complementation Assay for Estrogen Receptor-alpha/-alpha Homodimer (AID 2283349);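 also: hits raise fluorescence above DMSO for agonists and antagonists alike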
Estrogen receptor (Homo sapiens), sequence (P03372 whole entry, looked up, the tested form may be a part): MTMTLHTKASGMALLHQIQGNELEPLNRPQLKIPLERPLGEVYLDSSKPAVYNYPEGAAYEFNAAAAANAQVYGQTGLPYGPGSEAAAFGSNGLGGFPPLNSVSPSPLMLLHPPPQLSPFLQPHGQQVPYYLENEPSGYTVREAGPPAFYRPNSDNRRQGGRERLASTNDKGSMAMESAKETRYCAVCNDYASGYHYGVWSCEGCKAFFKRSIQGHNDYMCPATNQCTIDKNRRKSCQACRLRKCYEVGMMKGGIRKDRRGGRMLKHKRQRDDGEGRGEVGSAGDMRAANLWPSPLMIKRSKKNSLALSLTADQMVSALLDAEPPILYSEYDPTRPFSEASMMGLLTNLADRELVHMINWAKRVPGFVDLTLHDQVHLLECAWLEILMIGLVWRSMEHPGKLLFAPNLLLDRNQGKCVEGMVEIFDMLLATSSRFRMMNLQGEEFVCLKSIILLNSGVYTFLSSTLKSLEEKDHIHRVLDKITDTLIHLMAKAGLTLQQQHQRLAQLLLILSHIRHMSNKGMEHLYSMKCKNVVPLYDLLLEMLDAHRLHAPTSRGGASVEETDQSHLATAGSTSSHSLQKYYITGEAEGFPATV
Method in brief: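 Readout is the rise in mean fluorescence from reporter fragment complementation when ERα LBD (aa 310-547) units dimerize in HEK293T cells. Measured 24 h after dosing and analysed as increase over DMSO control.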

[2] = molecular target: Estrogen receptor (Homo sapiens) (UniProt P03372); experiment: OT_ER_ERaERa_0480: Odyssey Thera (OT) 8-hour HEK293T Protein-Complementation Assay for Estrogen Receptor-alpha/-alpha Homodimer (AID 2283351);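 also: rise in fluorescence from reassembled reporter fragments on ERα LBD homodimer in nucleus or whole cell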
Method in brief: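 HEK293T, stable ERα LBD (aa 310-547) PCA homodimer; 8 h compound exposure; fluorescence intensity, laser scanning cytometer; positive fitting direction, DMSO baseline.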

[3] = molecular target: T1, Estrogen receptor (Homo sapiens) + Estrogen receptor beta (Homo sapiens) (UniProt P03372+Q92731); experiment: OT_ER_ERaERb_0480: Odyssey Thera (OT) 8-hour HEK293T Protein-Complementation Assay for Estrogen Receptor-alpha/-beta Heterodimer (AID 2283352)
T1 sequence (P03372 whole entry, looked up, the tested form may be a part): as above
T1 sequence (Q92731 whole entry, looked up, the tested form may be a part): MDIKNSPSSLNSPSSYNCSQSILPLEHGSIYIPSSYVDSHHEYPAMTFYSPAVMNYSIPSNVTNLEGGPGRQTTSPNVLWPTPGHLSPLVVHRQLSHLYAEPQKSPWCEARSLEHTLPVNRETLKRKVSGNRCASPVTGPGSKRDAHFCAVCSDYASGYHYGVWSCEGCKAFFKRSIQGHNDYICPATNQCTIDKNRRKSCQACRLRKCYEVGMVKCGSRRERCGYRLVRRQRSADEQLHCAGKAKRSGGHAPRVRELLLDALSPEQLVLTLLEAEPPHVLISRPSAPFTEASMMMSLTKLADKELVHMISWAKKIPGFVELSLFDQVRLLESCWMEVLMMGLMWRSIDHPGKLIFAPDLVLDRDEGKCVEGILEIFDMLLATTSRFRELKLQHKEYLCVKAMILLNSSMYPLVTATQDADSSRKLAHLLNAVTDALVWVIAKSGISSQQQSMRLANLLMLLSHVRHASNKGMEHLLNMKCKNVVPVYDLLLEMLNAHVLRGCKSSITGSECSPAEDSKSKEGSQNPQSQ
Method in brief: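 HEK293T cells expressing ER-alpha/ER-beta LBD fusions to complementary reporter fragments were dosed with compound for 8 hours. Heterodimer formation was read as increased nuclear (agonist) or nuclear plus cytoplasmic (antagonist) mean fluorescence intensity versus DMSO vehicle.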

[4] = molecular target: Androgen Receptor/SRC-1 Co-activator, AR (gene 367) (UniProt P10275); experiment: OT_AR_ARSRC1_0960: Odyssey Thera (OT) 16-hour HEK293T Protein-Complementation Assay for Androgen Receptor/SRC-1 Co-activator (AID 2283353);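 also: actives raise the signal above DMSO so potency reflects increased AR and SRC-1 complex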
Androgen Receptor/SRC-1 Co-activator, AR (gene 367), sequence (P10275 whole entry, looked up, the tested form may be a part): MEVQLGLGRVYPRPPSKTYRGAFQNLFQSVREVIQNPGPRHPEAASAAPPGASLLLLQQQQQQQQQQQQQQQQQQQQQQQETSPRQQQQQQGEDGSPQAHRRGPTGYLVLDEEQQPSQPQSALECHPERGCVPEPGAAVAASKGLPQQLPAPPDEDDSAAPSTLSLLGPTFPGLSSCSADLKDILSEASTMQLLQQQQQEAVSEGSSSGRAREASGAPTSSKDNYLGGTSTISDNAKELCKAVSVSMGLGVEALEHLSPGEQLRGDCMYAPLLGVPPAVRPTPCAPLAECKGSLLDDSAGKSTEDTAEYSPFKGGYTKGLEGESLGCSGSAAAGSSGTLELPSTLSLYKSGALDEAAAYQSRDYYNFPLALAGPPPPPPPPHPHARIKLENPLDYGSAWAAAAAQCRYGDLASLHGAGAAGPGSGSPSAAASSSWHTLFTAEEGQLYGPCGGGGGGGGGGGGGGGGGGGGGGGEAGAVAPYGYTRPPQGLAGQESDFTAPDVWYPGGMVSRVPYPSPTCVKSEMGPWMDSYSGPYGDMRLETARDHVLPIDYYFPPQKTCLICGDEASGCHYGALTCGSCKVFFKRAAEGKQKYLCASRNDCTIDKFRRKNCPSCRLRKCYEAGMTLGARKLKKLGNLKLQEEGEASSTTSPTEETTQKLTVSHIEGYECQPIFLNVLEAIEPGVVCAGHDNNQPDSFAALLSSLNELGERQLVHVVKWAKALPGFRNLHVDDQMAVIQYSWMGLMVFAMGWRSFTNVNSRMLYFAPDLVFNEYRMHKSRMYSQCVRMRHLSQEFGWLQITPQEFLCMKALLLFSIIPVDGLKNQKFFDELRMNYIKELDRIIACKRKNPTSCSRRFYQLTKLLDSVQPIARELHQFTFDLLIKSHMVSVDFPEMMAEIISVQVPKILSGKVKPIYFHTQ
Method in brief: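 Split-Venus PCA, AR/SRC-1 fusions, stable HEK293T; 16 h compound exposure; imaged at 488 and 635 nm; N/C ratio (488 nm channel), min 400 cells/image; positive-direction fit, DMSO baseline.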

[5] = molecular target: Androgen Receptor/SRC-1 Co-activator, AR (gene 367) (UniProt P10275); experiment: OT_AR_ARSRC1_0480: Odyssey Thera (OT) 8-hour HEK293T Protein-Complementation Assay for Androgen Receptor/SRC-1 Co-activator (AID 2283354);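 also: hits raise the complementation signal above DMSO so AC50 marks enhancers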
Method in brief: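 HEK293T cells stably expressing AR and SRC-1 fused to split Venus YFP fragments via (Gly4Ser)2 linkers were read 8 h after compound dosing. Complementation was imaged at 488 and 635nm, and nuclear/cytoplasmic fluorescence ratio (488nm) was taken over ≥400 cells; gain-of-signal versus DMSO.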

[6] = molecular target: T1, Estrogen receptor (Homo sapiens) + Estrogen receptor beta (Homo sapiens); experiment: OT_ER_ERaERb_1440: Odyssey Thera (OT) 24-hour HEK293T Protein-Complementation Assay for Estrogen Receptor-alpha/-beta Homodimer (AID 2283356);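 also: heteromer of ER alpha and ER beta binding domains; hits raise reporter fluorescence and both agonists and antagonists give an increase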
Method in brief: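 HEK293T cells stably expressing a PCA pair of ERα LBD (aa 310-547) and ERβ LBD (aa 263-489) were dosed for 24 h. Fluorescence intensity increase versus DMSO vehicle was fitted as gain-of-signal.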

[7] = molecular target: rat Thyrotropin Releasing Hormone Receptor (TRH), Trhr (gene 25570) (UniProt Q01717); experiment: NVS_GPCR_rTRH: NovaScreen (NVS) G Protein-Coupled Receptor Assay for rat Thyrotropin Releasing Hormone Receptor (TRH) (AID 2283329);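 also: hit means lower bound tracer signal versus DMSO baseline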
rat Thyrotropin Releasing Hormone Receptor (TRH), Trhr (gene 25570), sequence (Q01717 whole entry, looked up): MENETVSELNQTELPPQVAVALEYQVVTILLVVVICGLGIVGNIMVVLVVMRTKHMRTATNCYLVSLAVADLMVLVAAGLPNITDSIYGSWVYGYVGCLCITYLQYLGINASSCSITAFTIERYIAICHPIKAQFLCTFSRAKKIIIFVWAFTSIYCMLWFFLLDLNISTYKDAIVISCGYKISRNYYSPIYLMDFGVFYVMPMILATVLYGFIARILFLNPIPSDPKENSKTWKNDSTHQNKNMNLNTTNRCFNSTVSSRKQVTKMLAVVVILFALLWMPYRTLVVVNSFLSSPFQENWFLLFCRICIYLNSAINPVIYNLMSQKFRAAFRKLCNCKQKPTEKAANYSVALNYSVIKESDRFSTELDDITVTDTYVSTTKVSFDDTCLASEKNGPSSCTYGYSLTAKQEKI
Method in brief: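 Rat forebrain membranes; radioligand displacement at TRH receptor by filter-based scintillation counting, read 4 h after dosing. Duplicate single-point screen at 25 uM, actives rerun in concentration series; loss of signal relative to DMSO.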

[8] = molecular target: Estrogen receptor beta (Homo sapiens) (UniProt Q92731); experiment: OT_ER_ERbERb_0480: Odyssey Thera (OT) 8-hour HEK293T Protein-Complementation Assay for Estrogen Receptor-beta/-beta Homodimer (AID 2283357);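 also: active means signal gain over DMSO baseline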
Estrogen receptor beta (Homo sapiens), sequence (Q92731 whole entry, looked up, the tested form may be a part): as the sequence (Q92731 whole entry, looked up, the tested form may be a part) above
Method in brief: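 Readout: increase in mean fluorescence intensity (nucleus for agonists; nucleus plus cytoplasm for antagonists) relative to DMSO, from a reporter-fragment complementation of human ER-beta LBD homodimer in HEK293T cells dosed 8 hours.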

[9] = molecular target: bovine Estrogen Receptor (ER), ESR1 (gene 407238) (UniProt P49884); experiment: NVS_NR_bER: NovaScreen (NVS) Nuclear Receptor Binding Assay for bovine Estrogen Receptor (ER) (AID 2283345);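 also: actives lower the bound radioligand count which means they displace the ER ligand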
bovine Estrogen Receptor (ER), ESR1 (gene 407238), sequence (P49884 whole entry, looked up): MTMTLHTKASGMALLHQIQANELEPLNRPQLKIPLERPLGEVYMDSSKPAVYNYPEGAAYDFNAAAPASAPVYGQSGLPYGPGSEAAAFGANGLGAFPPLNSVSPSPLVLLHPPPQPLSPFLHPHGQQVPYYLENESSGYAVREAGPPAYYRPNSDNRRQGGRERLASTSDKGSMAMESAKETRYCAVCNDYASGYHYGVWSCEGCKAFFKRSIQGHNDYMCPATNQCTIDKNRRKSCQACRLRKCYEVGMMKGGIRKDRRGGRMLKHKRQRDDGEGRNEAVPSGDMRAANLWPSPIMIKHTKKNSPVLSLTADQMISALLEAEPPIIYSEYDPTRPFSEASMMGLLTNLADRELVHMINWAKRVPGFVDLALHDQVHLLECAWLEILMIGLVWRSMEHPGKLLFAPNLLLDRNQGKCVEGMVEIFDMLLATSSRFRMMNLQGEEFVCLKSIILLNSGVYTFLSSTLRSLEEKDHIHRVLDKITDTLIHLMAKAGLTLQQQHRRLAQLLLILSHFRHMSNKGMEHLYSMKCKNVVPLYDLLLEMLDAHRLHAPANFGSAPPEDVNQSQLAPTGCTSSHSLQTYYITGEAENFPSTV
Method in brief: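 Cell-free radioligand binding with bovine uterine membrane extracts, read 18 hours after dosing by scintillation counting. Loss of signal versus DMSO baseline indicates displacement. Primary screen run in duplicate at 25 uM, actives followed in concentration series.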

[10] = molecular target: Estrogen receptor (Homo sapiens) (UniProt P03372); experiment: NVS_NR_hER: NovaScreen (NVS) Nuclear Receptor Binding Assay for human Estrogen Receptor (ER) (AID 2283348)
Method in brief: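 Cell-free radioligand binding with protein extracted from MCF7 cells; scintillation counting 18 hours after dosing. Loss of signal versus DMSO baseline read as displacement; primary single-concentration screen at 25 uM in duplicate, actives retested in concentration series.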

[11] = molecular target: human Androgen Receptor (AR), AR (gene 367) (UniProt P10275); experiment: NVS_NR_hAR: NovaScreen (NVS) Nuclear Receptor Binding Assay for human Androgen Receptor (AR) (AID 2283332)
human Androgen Receptor (AR), AR (gene 367), sequence (P10275 whole entry, looked up): as the sequence (P10275 whole entry, looked up, the tested form may be a part) above
Method in brief: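 Actives from a duplicate 25 uM single-point screen went on to concentration series. Read-out after 20 h was scintillation counting of displaced radioligand in LnCAP extract, with DMSO as baseline.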

[12] = molecular target: chimpanzee Androgen Receptor (AR), AR (gene 747460) (UniProt O97775); experiment: NVS_NR_cAR: NovaScreen (NVS) Nuclear Receptor Binding Assay for chimpanzee Androgen Receptor (AR) (AID 2283346);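 also: radioligand displacement from AR measured by scintillation counting in a cell-free assay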
chimpanzee Androgen Receptor (AR), AR (gene 747460), sequence (O97775 whole entry, looked up): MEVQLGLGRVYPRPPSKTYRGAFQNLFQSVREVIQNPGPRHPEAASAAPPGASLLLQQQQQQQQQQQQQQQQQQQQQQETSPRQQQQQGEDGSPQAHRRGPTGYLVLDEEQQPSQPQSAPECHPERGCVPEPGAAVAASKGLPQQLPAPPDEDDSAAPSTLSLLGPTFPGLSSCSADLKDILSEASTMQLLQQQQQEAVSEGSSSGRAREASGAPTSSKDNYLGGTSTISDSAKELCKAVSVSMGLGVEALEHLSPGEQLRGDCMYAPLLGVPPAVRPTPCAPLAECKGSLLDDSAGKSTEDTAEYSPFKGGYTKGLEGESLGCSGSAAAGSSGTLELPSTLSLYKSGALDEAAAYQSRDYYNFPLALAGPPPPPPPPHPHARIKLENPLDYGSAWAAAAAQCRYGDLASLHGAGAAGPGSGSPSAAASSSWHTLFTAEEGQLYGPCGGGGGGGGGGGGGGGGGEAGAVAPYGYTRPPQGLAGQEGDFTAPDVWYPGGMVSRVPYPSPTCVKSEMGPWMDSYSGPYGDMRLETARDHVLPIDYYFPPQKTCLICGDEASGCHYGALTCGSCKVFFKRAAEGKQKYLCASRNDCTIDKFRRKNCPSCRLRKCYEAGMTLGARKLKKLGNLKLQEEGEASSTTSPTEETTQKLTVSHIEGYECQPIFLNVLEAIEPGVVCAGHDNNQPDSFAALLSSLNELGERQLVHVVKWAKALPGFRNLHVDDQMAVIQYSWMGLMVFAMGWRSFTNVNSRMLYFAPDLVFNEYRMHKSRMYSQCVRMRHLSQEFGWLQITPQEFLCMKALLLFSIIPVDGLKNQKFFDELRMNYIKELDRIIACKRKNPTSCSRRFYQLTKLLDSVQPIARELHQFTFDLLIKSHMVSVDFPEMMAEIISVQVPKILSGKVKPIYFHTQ
Method in brief: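 Cell-free radioligand displacement using receptor protein extracted from Sf9/Sf21 cells; bound radioligand measured by scintillation counting 72 hours after chemical dosing. Loss of signal versus DMSO baseline indicates binding; primary screen single-concentration in duplicate at 25 uM, actives followed in concentration series.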

[13] = molecular target: human Peripheral-type Benzodiazepine Receptor (PBR), TSPO (gene 706) (UniProt P30536); experiment: NVS_MP_hPBR: NovaScreen (NVS) Membrane Protein Assay for human Peripheral-type Benzodiazepine Receptor (PBR) (AID 2283331);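 also: hits reduce radioligand binding relative to DMSO baseline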
human Peripheral-type Benzodiazepine Receptor (PBR), TSPO (gene 706), sequence (P30536 whole entry, looked up): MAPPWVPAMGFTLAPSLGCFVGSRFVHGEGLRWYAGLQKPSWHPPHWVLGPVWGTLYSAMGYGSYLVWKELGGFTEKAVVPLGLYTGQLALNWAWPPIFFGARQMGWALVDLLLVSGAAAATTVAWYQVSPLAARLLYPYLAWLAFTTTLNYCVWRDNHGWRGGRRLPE
Method in brief: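 Human colonic cell membranes were incubated with test chemical for 1 hour; radioligand binding was measured by filter-based scintillation counting. Primary screen ran in duplicate at 25 uM, with actives followed in concentration series; loss of signal versus DMSO baseline.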

Measured: AC50

F[Si-2](F)(F)(F)(F)F
inactive: [1] | [2] | [3] | [4] | [5] | [6]

COCCOCCC[Si](C)(O[Si](C)(C)C)O[Si](C)(C)C
active: [1] 76.1 µM | [3] 50 µM | [4] 34.3 µM | [6] 58.7 µM | [8] 51.5 µM
inactive: [7] | [2] | [5]

CCc1cc(Cc2cc(CC)c(N)c(CC)c2)cc(CC)c1N
inactive: [9] | [1] | [2] | [3] | [8]
active: [10] 0.0643 µM | [6] 12.4 µM

O=C1c2ccccc2C(=O)c2c(Cl)cccc21
active: [11] 2.06 µM | [12] 0.93 µM

CCCCCCCC/C=C\CCCCCCCC(=O)N(C)CC(=O)O
inactive: [13] | [9] | [1] | [3] | [6] | [8]

O=C1C=CC(=O)N1c1ccccc1
inactive: [1] | [2] | [6]
active: [4] 16.4 µM | [5] 25.6 µM

O=C1C=CC(=O)N1c1ccc(Cc2ccc(N3C(=O)C=CC3=O)cc2)cc1
inactive: [9] | [10]

CCCCC(CC)COC(=O)c1ccc(N(C)C)cc1 (stereo unspecified)
inactive: [1] | [2] | [3] | [6] | [8]

CCOC(OCC)OCC
inactive: [1] | [2] | [3] | [6] | [8]

Cc1cc(O)c(C(C)(C)C)cc1C(C)(C)C
inactive: [9]

CC(C)(C)c1cc(Cc2cc(C(C)(C)C)c(O)c(C(C)(C)C)c2)cc(C(C)(C)C)c1O
inactive: [7] | [1] | [2] | [3] | [6] | [8]

CC(=O)CCC(C)C
active: [1] 69.3 µM
inactive: [12] | [2]
